Laboratory results taken from PubChem BioAssay (NCI).
About 79,000 compounds went through this panel and 15% of them were active in at least one assay; those are over-represented in the sample as a whole. A number with no mark means an inactive call. Activity calls are given as the source filed them. Rule as the data show it: active = growth inhibition above about 70%; inactive = the rest.

Test: NCI Yeast Anticancer Drug Screen. Data for the mlh1 rad18 strain (AID 175)
Details: S. cerevisiae mlh1 rad18 strain growth inhibition; at 50.0 µM; active compounds read high
Summary of the method: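 Steps: expose repair-defective yeast to compound; measure growth; express inhibition against vehicle-treated controls.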
For `Oc1cccnc1CN1CCCC1`, the growth inhibition was 18.4%.
For `C=CCC(OC(C)=O)c1ccc(C(C)C)cc1` (centres undefined), the growth inhibition was 5.45%.
For `C=C(C)COc1ccc(C(C)(C)C)cc1`, the growth inhibition was 12%.
For `C=C1CC2(OC1=O)C(=O)N(C)c1ccc(I)cc12` (centres undefined), the growth inhibition was 91.2% (active).
For `NC(=O)NCCO`, the growth inhibition was 13.3%.
Work on `Oc1cc(O)c2c(c1)O[C@H](c1ccc(O)c(O)c1)[C@@H](O)C2` yielded a growth inhibition of -18.1%.
Work on `O=S(=O)(O)C(C(I)I)S(=O)(=O)O` yielded a growth inhibition of -7.6%.
Compound `Cc1ccc(C)c(CCO)c1` has a growth inhibition of -7.3%.
For `Cc1[nH]nc(C(N)=O)c1[N+](=O)[O-]`, the growth inhibition was 0.35%.
`Clc1ccc(-c2noc(/C=C\c3ccccc3)n2)cc1` showed a growth inhibition of 7.45%.
`CCOC(=O)c1cc(C)[nH]c(=O)c1C#N` gave a growth inhibition of 2.65%.
In the case of `Cc1[nH]n(-c2ccccc2)c(=O)c1C=NC(=S)C(N)=S`, the growth inhibition is reported as -20.5%.
`COc1cc(C(=O)NC(=S)NCc2ccncc2)cc(OC)c1OC` showed a growth inhibition of 19.7%.
`CCc1ccccc1C(=O)N(CC)CC` showed a growth inhibition of -6.65%.
Work on `CCOC(=O)Nc1nccs1` yielded a growth inhibition of -4.6%.
Compound `CCOC(=O)c1c(C)[nH]c(C)c1C=O` has a growth inhibition of 3.9%.
Work on `CC(C)c1ccc(C(=O)OCCCl)cc1` yielded a growth inhibition of 23.8%.
With `CCOC(=O)C1(N)CCCCC1` the growth inhibition was 11.8%.
For `C=CCS(C)(=O)=O`, the growth inhibition was -3.65%.
For `CN1C(=O)NC(c2ccc(Cl)cc2)(c2ccc(Cl)cc2)C1=O`, the growth inhibition was 91% (active).
Work on `CC1(C)CC(=O)C=C(N)C1` yielded a growth inhibition of 5.45%.
Compound `CC(=O)C[n+]1ccc(C)cc1Sc1ccccc1C` has a growth inhibition of 33.8%.
In the case of `Cc1cc(Cl)cc(Cc2cc(Cl)cc(C)c2O)c1O`, the growth inhibition is reported as 20.6%.
Work on `Cc1ccc(S(=O)(=O)CCCl)cc1` yielded a growth inhibition of 7.85%.
In the case of `CC(=O)c1cccc(N(C)S(=O)(=O)c2ccc(C)cc2)c1`, the growth inhibition is reported as 37.9%.
Compound `C1CCc2onc(-c3noc4c3CCCCC4)c2CC1` has a growth inhibition of 2.8%.
`CC(=O)OCC1OC(n2cnc3c(=S)nc(N)[nH]c32)C(OC(C)=O)C1OC(C)=O` (centres undefined) showed a growth inhibition of 24.6%.
Compound `N#CCCN1C(=O)CCC1C(=O)O` (centres undefined) has a growth inhibition of 13.3%.
`C=CCOc1ccc(Cl)cc1Cl` gave a growth inhibition of -1.75%.
`Nc1c(O)c(S(=O)(=O)O)c(O)c2c1C(=O)c1ccccc1C2=O` showed a growth inhibition of 33.6%.
Compound `Nc1cc2c(cc1Cl)C(=O)c1ccccc1C2=O` has a growth inhibition of 1.35%.
For `CC(=O)c1cc(O)ccc1O`, the growth inhibition was 1.8%.
With `CN(C)c1ccc(/C=C/C(=O)c2ccc(NC(N)=O)cc2)cc1` the growth inhibition was -8%.
`CCC(=O)Oc1ccc2ccccc2c1` showed a growth inhibition of 29.8%.
